# Assay results published in PubChem BioAssay (NCATS).
# Inconclusive results are not listed. Where a call stands in place of a potency, no number is given. Activity calls are given as the source filed them. The call rests on the fitted dose curve; in most records, active means well fitted inhibition curve with a large enough effect; inconclusive means small, poorly fitted or top-dose-only effect; inactive means flat fitted curve, though single readings scatter. *1 amine or outer side, *2 acyl side, *3 side chain or, on linkers, in order; H or OH if unused. Where a SMILES comes first, the peptide text is derived from it. [ ]: non-standard residue; d: D form. X4 = CC(C)=CCc1cc(C(O)C(N[*:1])C(=O)[*:2])ccc1O
# Tests used:
# [1] = test system: NIH3T3; assay: Cytotoxic Profiling of Annotated Libraries Using Quantitative High-Throughput Screening (AID 1296008); settings: Five cell lines viability, CellTiter-Glo ATP luminescence, 48-72 h; max response: active compounds read low
# In short: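 Cells exposed to compounds for 48 or 72 hr at 37 degrees Celsius. Viability read as ATP-coupled luminescence with CellTiter-Glo after 10 min at room temperature.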
# [2] = test system: NIH3T3; assay: qHTS assay to identify novel small-molecules to repurpose for Merkel cell carcinoma treatment (AID 1296009); settings: MCC and control cell lines, CellTiter-Glo viability, 72 h; at 44.8 µM (top of the series) unless noted; further: potency means the concentration at half of the fitted maximal effect
# In short: (§1)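 Cells were incubated with compound for 72 hr at 37 degree celsius before CellTiter-Glo addition. Luminescence was normalized with no-cell wells as full cytotoxicity and DMSO as baseline.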
# [3] = test system: HEK293T; assay: as above; settings: MCC and control cell lines, CellTiter-Glo viability, 72 h; at 44.8 µM (top of the series) unless noted
# In short: as §1
# [4] = test system: HACAT; assay: as above; settings: MCC and control cell lines, CellTiter-Glo viability, 72 h; series mostly up to 44.8 µM
# In short: as §1
# [5] = test system: MKL-1; assay: as above; settings: MCC and control cell lines, CellTiter-Glo viability, 72 h; series mostly up to 46 µM
# In short: as §1
# [6] = test system: MKL-2; assay: as above; settings: MCC and control cell lines, CellTiter-Glo viability, 72 h; series mostly up to 46 µM
# In short: as §1
# [7] = test system: UISO; assay: as above; settings: MCC and control cell lines, CellTiter-Glo viability, 72 h; series mostly up to 46 µM
# In short: as §1
# [8] = test system: WaGa; assay: as above; settings: MCC and control cell lines, CellTiter-Glo viability, 72 h; series mostly up to 46 µM
# In short: as §1
# Further: nearly all actives have a fitted effect of over 60% in size.
compound,measurement,setting,value
CC(=O)OC1C(O)CC2(C)C(CCC(C)C23Cc2c(O)cc(CO)c(C=O)c2O3)C1(C)C (stereo unspecified),outcome,[1],inactive
same,outcome,[2],inactive [at 17.4 µM]
COC(=O)C12CCC(C)C(C)C1C1=CCC3C4(C)CCC(OC(C)=O)C(C)(C)C4CCC3(C)C1(C)CC2 (stereo unspecified),outcome,[1],inactive
same,outcome,[2],inactive [at 17.4 µM]
CC(=O)O[C@@H]1[C@H](O)[C@@H](O[C@@H]2O[C@@H](C)[C@H](O[C@@H]3OC[C@@H](O)[C@H](O[C@@H]4OC[C@@H](O)[C@H](O)[C@H]4O)[C@H]3O)[C@@H](O[C@@H]3O[C@H](CO)[C@@H](O)[C@H](O)[C@H]3O)[C@H]2O)[C@H](OC(=O)[C@]23CCC(C)(C)C[C@H]2C2=CCC4[C@@]5(C)CC[C@H](O[C@@H]6O[C@H](C(=O)O)[C@@H](O)[C@H](O[C@@H]7OC[C@@H](O)[C@H](O)[C@H]7O)[C@H]6O[C@@H]6O[C@H](CO)[C@H](O)[C@H](O)[C@H]6O)[C@@](C)(C=O)C5CC[C@@]4(C)[C@]2(C)CC3)O[C@@H]1C (stereo partly specified),outcome,[1],inactive
same,outcome,[2],inactive [at 4.96 µM]
Cn1nnc(-c2ccc(-c3ccc(N4C[C@H](CO)OC4=O)cc3F)cn2)n1,outcome,[1],inactive
same,outcome,[2],inactive
C[C@]12C[C@@H](O)[C@@H]3C[C@@]1(O[C@@H]1O[C@H](CO)[C@@H](O)[C@H](O)[C@H]1O)[C@]3(COC(=O)c1ccccc1)C(=O)O2,outcome,[1],inactive
same,outcome,[3],inactive [at 17.4 µM]
same,outcome,[2],inactive [at 17.4 µM]
CC1CC(O)C2(OC1=O)OC1C(O)C3C4CCC5CC(OC6OC(CO)C(O)C(O)C6OC6OC(C)C(O)C(O)C6O)CCC5(C)C4CCC3(C)C1C2C (stereo unspecified),outcome,[1],inactive
same,outcome,[3],inactive [at 17.4 µM]
same,outcome,[2],inactive [at 17.4 µM]
O=S(=O)(Nc1ccccn1)c1ccc(N=Cc2c(O)[nH]c3ccc4ncsc4c23)cc1,outcome,[1],inactive
same,outcome,[2],inactive [at 9.27 µM]
C/C(=C\CCC(C)CCO)C(=O)OC1(C)CCC2C(C(=O)O)=COC(OC3OC(CO)C(O)C(O)C3O)C21 (stereo unspecified),outcome,[1],inactive; activator
same,outcome,[3],inactive [at 17.4 µM]
same,outcome,[2],inactive; activator [at 17.4 µM]
NC1(C(=O)NC(CCO)c2ccc(Cl)cc2)CCN(c2ncnc3[nH]ccc23)CC1 (stereo unspecified),outcome,[1],inactive
same,outcome,[2],inactive
CC1CCC2(OC1)OC1CC3C4CCC5C[C@@H](O[C@@H]6O[C@H](CO[C@@H]7OC[C@@H](O)[C@H](O)[C@H]7O)[C@H](O)[C@H](O)[C@H]6O)CC[C@]5(C)C4CC[C@]3(C)C1C2C (stereo partly specified),outcome,[1],inactive
same,outcome,[3],inactive [at 17.4 µM]
same,outcome,[2],inactive [at 17.4 µM]
CC(C)=CCc1cc(C(O)C2NC(=O)CNC(=O)C(Cc3c[nH]c4ccccc34)NC(=O)C3CCCN3C(=O)CNC(=O)C(C(C)C)NC(=O)CNC2=O)ccc1O (stereo unspecified) (cyclo(G[X4]GVGPW); configuration not given here),outcome,[1],inactive
same,outcome,[2],inactive [at 9.27 µM]
O=C1CCC(=O)N(O)CCCCCNC(=O)CCC(=O)N(O)CCOCCNC(=O)CCC(=O)N(O)CCCCCN1,outcome,[1],inactive
same,outcome,[2],inactive [at 17.4 µM]
C[C@H](C(=O)NC1CCCC1)N(C(=O)Cn1nnc(-c2ccc3c(c2)OCO3)n1)C1CCCCC1,outcome,[1],inactive
same,outcome,[2],inactive
C=C1CCC2C(C)(COC(C)=O)CCCC2(C)C1CCC(C)CC(=O)O (stereo unspecified),outcome,[1],inactive
same,outcome,[3],inactive
same,outcome,[2],inactive
COC1/C=C/C(C)(O)C(SCC(N)C(=O)O)CC(=O)OC(C)C(C)CC/C=C/1C (stereo unspecified),Potency,[4],inactive
same,outcome,[3],inactive [at 17.4 µM]
O=C(CO)[C@@H](O)[C@H](O[C@@H]1O[C@H](CO)[C@H](O)[C@H](O)[C@H]1O)[C@H](O)CO,outcome,[3],inactive
CN(C)CC1CCOC1(c1ccccc1)c1ccccc1 (stereo unspecified),outcome,[1],inactive
same,outcome,[2],inactive [at 17.4 µM]
c1ccc(-c2csc(N3CCOCC3)n2)cc1,outcome,[3],inactive
C[C@@H]1O[C@@H](O[C@H]2[C@H](OC(=O)[C@]34CCC(C)(C)C[C@H]3C3=CCC5[C@@]6(C)C[C@H](O)[C@H](O[C@@H]7O[C@H](CO)[C@@H](O)[C@H](O)[C@H]7O)[C@@](C)(CO)C6[C@H](O)C[C@@]5(C)[C@]3(C)CC4)OC[C@H](O)[C@@H]2O)[C@H](O)[C@H](O)[C@H]1O[C@@H]1OC[C@@H](O)[C@H](O[C@@H]2OC[C@](O)(CO)[C@H]2O)[C@H]1O (stereo partly specified),outcome,[1],inactive
same,outcome,[2],inactive [at 9.27 µM]
Cc1ccc(N)cc1O,Potency,[4],inactive
same,Potency,[5],6.11 µM (active)
same,Potency,[6],6.11 µM (active)
same,Potency,[7],24.3 µM (active)
same,Potency,[8],6.11 µM (active)
CCOC(=O)c1sc(NC(=O)[C@H](C(C)C)n2c(=O)[nH]c3ccccc3c2=O)nc1C,Potency,[4],inactive
CC1CCCCN1S(=O)(=O)c1ccc(N2CCCC2=O)cc1 (stereo unspecified),outcome,[3],inactive
COc1cc(Nc2nc3ccccc3nc2NS(=O)(=O)c2ccc(NC(=O)c3ccc(OC)c(C)c3)cc2)cc(OC)c1,outcome,[1],inactive
same,outcome,[2],inactive
COc1ccc(C2(O)c3ccccc3NC(=O)C2O)cc1 (stereo unspecified),outcome,[1],inactive
same,outcome,[2],inactive
CC(=O)OC/C=C(\C)C(CC1C(C)=C(OC(C)=O)C(=O)C2C(C)(C)C(O)CCC12C)OC(C)=O (stereo unspecified),Potency,[4],inactive
Cn1cc(-c2ccc3nnc(Sc4ccc5nn(C)cc5c4)n3n2)cn1,outcome,[3],inactive
O=C1C=CC2OC(c3ccccc3)C(O)C2O1 (stereo unspecified),Potency,[4],inactive
CC[C@]12C=CCN3CC[C@@]4(c5cc([C@@]6(C(=O)OC)C[C@H]7C[C@@H](C(C)(F)F)CN(Cc8c6[nH]c6ccccc86)C7)c(OC)cc5N(C)[C@H]4[C@@](O)(C(=O)OC)[C@@H]1OC(C)=O)[C@@H]32,Potency,[4],inactive
